Results filed as inconclusive are left out. Unmarked numbers belong to inactive results. The call rests on the fitted dose curve; in most records, active means well fitted activation curve with a large enough effect in the signal ratio in the repeat runs, with a control signal flat (not every such curve was filed as active); inconclusive means weak or mixed curves; inactive means flat fitted curve, though single readings scatter; the % refers to the signal ratio.
On the % scale 0 is the no-effect control and ±100 the full control effect.

This experiment can be described thus: qHTS assay for small molecule activators of the heat shock response signaling pathway (AID 743210). The following applies: HeLa HSE-bla reporter, beta-lactamase ratio, 5 h; series mostly up to 62.6 µM; activation: at the top concentration. The source says:
U.S. Tox21 Program National Center for Advancing Translational Sciences [NCATS] NIH Chemical Genomics Center [NCGC] U.S. Environmental Protection Agency [EPA] National Institutes of Environmental Health Sciences [NIEHS] National Toxicology Program [NTP] U.S. Food and Drug Administration [FDA] Tox21 Assay Overview: Various chemicals, environmental and physiological stress conditions may lead to the activation of heat shock response/ unfolded protein response (HSR/UPR). There are three heat shock transcription factors (HSFs) (HSF-1, -2, and -4) mediating transcriptional regulation of the human HSR. To identify the compounds that activate HSR signaling, HSE-bla HeLa cell line (Invitrogen, Carlsbad, CA, USA) containing a beta-lactamase reporter gene under the control of the heat shock response elements was used to screen the Tox21 10K compound library.
Tox21 Assay Protocol Summary: The CellSensor HSE-bla HeLa cells (Invitrogen, Carlsbad, CA, USA) were dispensed at 1500 cells/6uL/well into 1536-well black wall/clear bottom plates using a Multidrop combi (Thermo Fisher Scientific, Waltham, MA) dispenser. After the assay plates were incubated at 37 C and 5% CO2 overnight, 23 nL of compounds dissolved in DMSO, positive controls or DMSO only was transferred to the assay plate by a Pintool station (Kalypsys, San Diego, CA). The plates were incubated at 37 C for 5 h. After 1 uL of LiveBLAzerTM B/G FRET substrate was added using a Flying Reagent Dispenser (Beckman Coulter, Indianapolis, IN, USA), the plates were incubated at room temperature for 2.5 h, and fluorescence intensity was measured by an Envision plate reader (PerkinElmer, Shelton, CT).
On the technique in general: Quantitative high-throughput screening tests each substance at several concentrations.
Regarding `CC1c2ccccc2CN1NC(=O)c1ccc(Cl)c(S(N)(=O)=O)c1` (stereo not given), the “activation” value is 0.6%. Next, `CCC[C@@H]1C[C@@H](C(=O)N[C@@H]([C@H]2O[C@H](SC)[C@H](O)[C@@H](O)[C@H]2O)[C@@H](C)O)N(C)C1`: -1.49%. Then `C[Si]1(C)O[Si](C)(C)O[Si](C)(C)O[Si](C)(C)O[Si](C)(C)O1`, with -0.398%. Take `C=CCCCCCCCC`: the “activation” value was -0.571% [at 81.1 µM]. Then `O/N=C/C=N/O`, with -0.0347%.

For the molecule `CCCCOCC(C)O` (stereo not given), the “activation” value is -2.22% [at 81.1 µM]. Then `CC(=O)CC(=O)OC(C)(C)C`, with -1.28%. Next, `CC(CO)(CO)CO`: 1.01% [at 81.1 µM]; `Cn1nnc2c(C(N)=O)ncn2c1=O`: -1.65%. For the molecule `CCCCOC(=O)C(C)O` (stereo not given), the “activation” value is 0.657%. Then `c1ccc(-c2nn[nH]n2)cc1`, with 0.0774%; and `O=C1c2ccccc2C(=O)c2cc(Cl)ccc21`, with -0.0238% [at 5.95 µM]; and `CCOc1cccc(N)c1`, with 0.0333%. Then `OC[C@H]1O[C@@H](O[C@@H]2[C@@H](CO)O[C@](O)(CO)[C@H]2O)[C@H](O)[C@@H](O)[C@H]1O`, with -1.24%; and `CCCC(CC)c1ccccc1` (stereo not given), with -0.121%. Next, `CC(=O)O[C@H]1C[C@@H]2CC[C@@]1(C)C2(C)C`: 0.834%; `CC(=O)c1cc(C)oc1C`: -0.0015% [at 81.1 µM]; `OC[C@@H](O)C(O)[C@@H](O)CO` (stereo not given in full): -1.83% [at 81.1 µM].

`CCOC(CN1CCN(CC(C)C(=O)c2ccccc2)CC1)c1ccccc1` (stereo not given): the “activation” value was -0.382% [at 29.1 µM]. Next, `NCC1(Cc2noc(=O)[nH]2)CCCCC1`: 0.0507%; `c1ccc2c(CC3=NCCN3)cccc2c1`: -0.346%. Then `CCCSSCCC`, with 0.224%; and `O=C=NCC1CCCC(CN=C=O)C1` (stereo not given), with 1.09%; and `CC1OCCC1=O` (stereo not given), with -0.717%. Take `CN(C)CCN(C)CCO`: the “activation” value was -1.11%. Regarding `COc1nc(N)nc2nc[nH]c12`, the “activation” value was 0.831%. Next, `CCCCCCCCCOC(=O)CCCCC(=O)OCCCCCCC`: -1.99%. On to `CN1CCOC(c2ccccc2)c2ccccc2C1` (stereo not given), for which the “activation” value is 0.983%. In the case of `OC1OCCOC1O` (stereo not given), the “activation” value was 0.43%. Next, `Cc1cc(C)c(C(=O)O)c(C)c1`: -1.43%; `CC(C)(CO)C(O)C(=O)NCCCO` (stereo not given): 1.51%; `CC12CCC(C1)C(C)(C)C2O` (stereo not given): -0.116%. Next, `O=NN(CCCl)C(=O)NC1CCCCC1`: 2.9%.

For `CN(C)CCOC(=O)C(c1ccccc1)C1(O)CCCC1` (stereo not given), the “activation” value was 2.06%. Then `CC(N)CCCC(C)(C)O` (stereo not given), with 0.802%; and `Cc1ccnc(N)c1`, with 0.4%; and `C=CCOC(=O)CCCCCC`, with -1.16%. Next, `Fc1ccccc1`: -0.281% [at 81.1 µM]; `CC(C)NC(=O)c1ccc(C=O)cc1`: -0.0291%; `CO[C@@]1(NC(=O)Cc2cccs2)C(=O)N2C(C(=O)O)=C(COC(N)=O)CS[C@@H]21`: -1.38%.

The record behind these values is PubChem BioAssay (Tox21).
